ALOX12 inhib – 12-hLO (ALOX12) enzyme inhibition. purified 12-hLO, xylenol orange hydroperoxide absorbance. Potency, µM (series often up to 57.1 µM), for the others: top-dose activity change, negative = inhibition, hits mostly inhibitors. 150,000 tested, 0.12% active; active = well fitted curve in the direction sought with a large enough effect; inconclusive = small, poorly fitted or top-dose-only effect, or another doubt; inactive = no such curve, though single readings can be large; an effect the other way counts as inactive or inconclusive; also: potency is read from the fitted curve at half-maximal effect; nearly all actives have a fitted effect of over 55% in size
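150 nM 12hLO, 25 mM Hepes pH 7.0 + 0.01% Triton X-100; cpd preinc 15 min RT; 40 uM arachidonic acid, 30 min RT; Fe-XO 30 min; A573/A405 ratio as read-out.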
IMPase Li cell – membrane-permeable IMPase blocker, potentiated with lithium; CHO-M1 cells, IP1 TR-FRET (IP-One), carbachol + lithium; Potency, µM (doses to about 59.4 µM), for inactives: top-dose activity, negative = IMPase inhibition, hits mostly inhibitors; 210,000 tested, 0.35% active; active = well fitted curve in the direction sought with a large enough effect; inconclusive = small, poorly fitted or top-dose-only effect, or another doubt; inactive = no such curve, though single readings can be large; an effect the other way counts as inactive or inconclusive;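 also: IP1 builds up when IMPase is blocked and the TR-FRET signal falls; potency is read from the fitted curve at half-maximal effect; plate controls were basal vehicle for no effect and high inhibitor control for full effect; nearly all actives have a fitted effect of over 50% in size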
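CHO-M1, 2000 cells/well, 16–30 h culture; cpd + low Li+, 30 min 37C; lysis with d2-IP1/Eu-anti-IP1 Ab, 10 min RT; TR-FRET 665/620 ratio and 620 channel; AC50 via Hill.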
ALDH1A1 block – ALDH1A1 (human) enzyme inhibition. P00352. Potency, µM (doses to about 75.3 µM), inactives show at the top dose activity, negative = inhibition, hits mostly inhibitors. AID 1030. Purified ALDH1A1, NADH fluorescence, propionaldehyde substrate. 220,000 tested, 7.3% active;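 also: potency is read from the fitted curve at half-maximal effect; plate controls were no enzyme wells and a reference inhibitor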
IMPase cell inh – membrane-permeable compound that blocks inositol monophosphatase. AID 901. CHO-M1 cells, IP1 accumulation, HTRF TR-FRET ratio. inhibition (IP1 accumulation), % at 46.1 µM. 120,000 tested, under 10 active; active = well fitted curve in the direction sought with a large enough effect in the signal ratio, not every such curve was filed as active; inconclusive = small, poorly fitted or top-dose-only effect, or a change in a side signal; inactive = no such curve, though single readings can be large or run the other way; the % refers to the signal ratio;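 also: cells stimulated with carbachol in lithium chloride buffer; plate controls were DMSO basal wells for no effect and reference inhibitor wells for full effect; higher means more IMPase inhibition seen as more IP1 and lower FRET ratio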
Target sequence (P97697 whole entry, looked up): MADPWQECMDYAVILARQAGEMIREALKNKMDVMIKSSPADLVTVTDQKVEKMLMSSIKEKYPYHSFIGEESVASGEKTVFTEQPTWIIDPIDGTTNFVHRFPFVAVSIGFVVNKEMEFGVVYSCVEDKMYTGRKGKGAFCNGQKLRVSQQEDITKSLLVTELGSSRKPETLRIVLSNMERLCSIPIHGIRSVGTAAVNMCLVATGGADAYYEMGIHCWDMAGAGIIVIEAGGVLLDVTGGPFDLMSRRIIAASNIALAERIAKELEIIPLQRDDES
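CHO-M1 cells (CHO stably expressing M1 receptor), compound up to 46 uM final, stimulated with carbachol (50 uM as added) in buffer with 50mM LiCl, pH 7.4, 30 min at 37C. Cytosolic IP1 read by TR-FRET; AC50 from Hill fits.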
HPGD inh – inhibitors of human 15-hydroxyprostaglandin dehydrogenase (HPGD); 150,000 tested, 4.3% active; purified HPGD, NADH fluorescence kinetic, PGE2 substrate; P15428; Potency, µM, inactives show top-dose activity change, negative = inhibition, most hits filed as inhibitors; also: potency is read from the fitted curve at half-maximal effect
Target sequence (P15428 whole entry, looked up): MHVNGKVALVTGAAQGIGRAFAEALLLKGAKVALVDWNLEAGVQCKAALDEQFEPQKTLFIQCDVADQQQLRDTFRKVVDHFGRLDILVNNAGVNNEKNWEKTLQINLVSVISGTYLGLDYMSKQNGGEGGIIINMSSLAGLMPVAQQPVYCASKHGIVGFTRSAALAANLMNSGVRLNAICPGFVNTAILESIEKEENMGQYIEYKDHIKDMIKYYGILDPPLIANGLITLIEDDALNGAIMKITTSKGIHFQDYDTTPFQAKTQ
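20 nM HPGD preincubated 15 min at room temperature with compound in 50 mM Tris-HCl pH 8, 0.01% Tween 20. Started with 1 mM NAD+ and 30 uM prostaglandin E2; NADH fluorescence (360/450 nm) read 5 times over 30-s intervals, last minus first.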
PNC inhibitor – perinucleolar compartment assembly inhibition; PC3M PTB-GFP, PNC prevalence imaging, 16 h; hits give low values; AID 2417; activity change (PNC), negative = inhibition, % at 10 µM; 140,000 tested, 3.1% active;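 active = readout at or below -70, meaning at least 70% loss of cells showing the perinucleolar compartment, a nuclear body marking cancer cells; inconclusive = readout between -30 and a set limit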;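 also: plate controls were DMSO wells for no effect and camptothecin positive control wells for full effect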
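Read-out is percentage of cells bearing a perinucleolar compartment, from automated 20x imaging of fixed, Hoechst-stained PC3M PTB-GFP cells. Cells were seeded 4 h, then exposed 16 h to compound (23 nl of library stock) in duplicate plates.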
The depositor's hits bear a star; [ ] = another dose, or the depositor's remark. Compounds with a hit are over-represented: about 11% of the library has one in this group of screens. Unless noted, calls follow the shape of the dose curve; as a rule, active = well fitted inhibition curve with a large enough effect (not every such curve was filed as active); inconclusive = small, poorly fitted or top-dose-only effect, or another doubt; inactive = no such curve, though single readings can be large or run the other way. Unless noted, % is scaled to controls: 0 for no effect and ±100 for the full control effect.

How did CCNC(=S)Nc1cc(-c2ccc(Cl)cc2)[nH]n1 do in these assays?
IMPase Li cell: -2%; ALDH1A1 block: 1.3µM*

How did O=C(O)CCC(=O)Nc1ccc(C(=O)N2CCCCC2)cc1 do in these assays?
ALOX12 inhib: -1%; IMPase Li cell: 7%[38.3 µM]; ALDH1A1 block: -6%; IMPase cell inh: -4; HPGD inh: 0.71µM*; PNC inhibitor: -24

Results for Cc1noc(NS(=O)(=O)c2ccc(NC(=O)CSc3nc4ccccc4s3)cc2)c1C ?
ALOX12 inhib: -11%; IMPase Li cell: 13%[38.3 µM]; ALDH1A1 block: 10µM*; IMPase cell inh: -3; HPGD inh: 28µM*; PNC inhibitor: inconclusive

What do the screens show for `c1ccc(CCNc2ccccc2)cc1`?
IMPase Li cell: -3%; ALDH1A1 block: -13%

Results for CCOCC(=O)Nc1nc2c(s1)C(=O)CC(C)(C)C2 ?
ALOX12 inhib: 0%; IMPase Li cell: 13%[38.3 µM]; ALDH1A1 block: inconclusive; IMPase cell inh: inconclusive; HPGD inh: inconclusive; PNC inhibitor: -15

How did CCC(=O)N1CCN(c2c(Cl)cccc2[N+](=O)[O-])CC1 do in these assays?
ALOX12 inhib: -1%; IMPase Li cell: 0%[38.3 µM]; ALDH1A1 block: inconclusive; IMPase cell inh: 6; HPGD inh: -10%; PNC inhibitor: 1

What do the screens show for `CC(C)(C)c1cc(Br)c(O)c(CN(Cc2cc(C(C)(C)C)cc(Br)c2O)C2CCCCC2)c1`?
ALOX12 inhib: 5%[11.4 µM]; IMPase Li cell: 0%; ALDH1A1 block: 12%[13.5 µM]; HPGD inh: 3%

Results for CCN(CC)CCCCn1c(-c2ccccc2)nc2c(NCCOC)nc(C)nc21 ?
ALOX12 inhib: 0%; IMPase Li cell: 7%; ALDH1A1 block: inconclusive; HPGD inh: inconclusive

Results for CNC(=O)C1=C(C)NC(=S)NC1c1cccs1 (configuration not stated) ?
IMPase Li cell: -5%; ALDH1A1 block: -2%

What do the screens show for `Fc1ccc(Nc2nc3ccccc3s2)cc1`?
IMPase Li cell: 15%; ALDH1A1 block: 1%

What do the screens show for `Cc1ccc(-n2c([S-])c(C(=O)NC(C)c3ccccc3)[n+]3ccccc23)cc1` (configuration not stated)?
IMPase Li cell: 3%; ALDH1A1 block: 3.2µM*

What do the screens show for `Cc1ccc(C(CCN(Cc2ccccc2)C(=O)c2ccco2)c2ccco2)cc1` (configuration not stated)?
ALOX12 inhib: -13%; IMPase Li cell: 10%; ALDH1A1 block: 20µM*; HPGD inh: inconclusive; PNC inhibitor: inconclusive

How did CCCCc1cc2c(cn1)C(=O)C(C)(OC(C)=O)C(=O)C2 (configuration not stated) do in these assays?
ALOX12 inhib: 0%[11.4 µM]; IMPase Li cell: 11%; ALDH1A1 block: 1.3µM*; HPGD inh: -4%

Results for Cc1cc2ccccn2c1C(=O)c1ccc(Cl)cc1 ?
ALOX12 inhib: -5%; IMPase Li cell: 21%[38.3 µM]; ALDH1A1 block: -11%; IMPase cell inh: -2; HPGD inh: -26%; PNC inhibitor: -105*

How did Cc1cc2cc(CNC(=O)c3cccs3)ccc2n1C do in these assays?
ALOX12 inhib: 4%; IMPase Li cell: -12%; ALDH1A1 block: -10%; HPGD inh: 2.8µM*; PNC inhibitor: -4

Results for C(=N\Nc1ncnc2sc3c(c12)CCC3)/c1cccs1 ?
ALOX12 inhib: 0%; IMPase Li cell: 19%[38.3 µM]; ALDH1A1 block: 8%; IMPase cell inh: 9; HPGD inh: -21%; PNC inhibitor: 105

What do the screens show for `CSc1nc2sc3c(c2c2nncn12)CCC3`?
ALOX12 inhib: 2%; IMPase Li cell: 1%; ALDH1A1 block: 7.9µM*; HPGD inh: -12%; PNC inhibitor: -20

How did O=CC(=O)c1ccccc1 do in these assays?
ALOX12 inhib: 2%; IMPase Li cell: 15%; ALDH1A1 block: 2.8µM*; HPGD inh: -8%

What do the screens show for `Cc1ccc(C(=O)N/N=C/c2cc(C)n(-c3ccc(Br)cc3)c2C)cc1[N+](=O)[O-]`?
ALOX12 inhib: -7%; IMPase Li cell: -12%[38.3 µM]; ALDH1A1 block: 10µM*; IMPase cell inh: 8; HPGD inh: inconclusive; PNC inhibitor: 11

Results for CC(=O)Nc1ccc2c(c1)C(=O)c1ccccc1C2=O ?
ALOX12 inhib: -6%; IMPase Li cell: -4%[38.3 µM]; ALDH1A1 block: 3.5µM*; IMPase cell inh: -6; HPGD inh: -4%; PNC inhibitor: -4

Results for N#CC1=C(N)NC(SCC(=O)c2ccc(Cl)cc2)=C(C#N)C12CCCC2 ?
ALOX12 inhib: -9%; IMPase Li cell: 17%[38.3 µM]; ALDH1A1 block: 28µM*; IMPase cell inh: 2; HPGD inh: inconclusive; PNC inhibitor: -6

What do the screens show for `CN1CCN(CCCCOc2ccccc2C=O)CC1`?
IMPase Li cell: 12%; ALDH1A1 block: 22µM*

What do the screens show for `O=C(CN1CCCN(S(=O)(=O)c2ccc(Br)cc2)CC1)Nc1ccc2c(c1)OCO2`?
ALOX12 inhib: -13%; IMPase Li cell: 17%; ALDH1A1 block: 11µM*; IMPase cell inh: 10; HPGD inh: -8%; PNC inhibitor: 16

How did C[C@]1(c2ccccc2)OC(C(=O)O)=CC1=O do in these assays?
ALOX12 inhib: -4%; IMPase Li cell: 6%; ALDH1A1 block: -8%; IMPase cell inh: 3; HPGD inh: -10%

Results for O=C(CSc1nccc(=O)[nH]1)N1CCCc2ccccc21 ?
ALOX12 inhib: 0%; IMPase Li cell: 22%[38.3 µM]; ALDH1A1 block: -15%; IMPase cell inh: -10[1.84 µM]; HPGD inh: -10%; PNC inhibitor: inconclusive

Results for CCOC(=O)c1cc(-c2ccc(N)cc2)sc1N ?
ALOX12 inhib: -11%; IMPase Li cell: 25%[38.3 µM]; ALDH1A1 block: 28µM*; IMPase cell inh: 9; HPGD inh: -8%; PNC inhibitor: 38

How did Cc1noc(C)c1C(=O)N1CCC2(CCCN(C(=O)Nc3cccc(C#N)c3)C2)CC1 do in these assays?
ALOX12 inhib: 4%; IMPase Li cell: -2%; ALDH1A1 block: 6%; HPGD inh: -5%

How did O=C(NCc1ccccc1F)c1cccs1 do in these assays?
ALOX12 inhib: 0%; IMPase Li cell: -3%[38.3 µM]; ALDH1A1 block: 10%; IMPase cell inh: -1; HPGD inh: inconclusive; PNC inhibitor: 19

How did CCCC[C@@H]1C[C@H]1C(NC(=O)c1cccnc1)c1ccc(Cl)cc1 (some centres not stated) do in these assays?
ALOX12 inhib: -11%; IMPase Li cell: 13%; ALDH1A1 block: -46%; HPGD inh: -27%

How did CCCCCCCCCCCCCCCC(=O)C1=C(O)C(CO)OC1=O (configuration not stated) do in these assays?
IMPase Li cell: 24%; ALDH1A1 block: -5%

What do the screens show for `Cc1ccc(NC(=O)CCNC(=O)c2ccc([N+](=O)[O-])cc2)cc1S(=O)(=O)N(C)C`?
IMPase Li cell: 1%; ALDH1A1 block: inconclusive

Screening data as filed in PubChem BioAssay.
